# Measured values reported in the supplement of paper PMC8728848.
# Shown is part of a subset that was picked to be rich in the strongest signals.
# Assays:
# Assay in all cases: glycan array binding signal (z-score within array); higher = stronger binding
# Settings in all cases: glycan notation: IUPAC condensed, linker removed
# [1] = molecular target: Fuc(a1-2)Gal(b1-3)GalNAc(a1-3)[Fuc(a1-2)]Gal(b1-4)GlcNAc
# Outline: (§1)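 Negative Z-scores can be read as non-binding. The Z-score is calculated within each array and then averaged across arrays of one protein sequence at different concentrations or buffers and across linkers. Arrays, 3228 in all, were curated from the Consortium for Functional Glycomics database and kept only where the protein sequence was available.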
# [2] = molecular target: Fuc(a1-2)Gal(b1-4)GlcNAc(b1-2)Man(a1-3)[Fuc(a1-2)Gal(b1-4)GlcNAc(b1-2)Man(a1-6)]Man(b1-4)GlcNAc(b1-4)[Fuc(a1-6)]GlcNAc
# Outline: as §1
# [3] = molecular target: Fuc(a1-2)Gal(b1-4)[Fuc(a1-3)]GlcNAc(b1-2)[Fuc(a1-2)Gal(b1-4)[Fuc(a1-3)]GlcNAc(b1-4)]Man(a1-3)[Fuc(a1-2)Gal(b1-4)[Fuc(a1-3)]GlcNAc(b1-2)Man(a1-6)]Man(b1-4)GlcNAc(b1-4)GlcNAc
# Outline: as §1
# [4] = molecular target: Fuc(a1-2)Gal(b1-4)[Fuc(a1-3)]GlcNAc(b1-3)Gal(b1-4)[Fuc(a1-3)]GlcNAc(b1-3)Gal(b1-4)[Fuc(a1-3)]GlcNAc
# Outline: as §1
# [5] = molecular target: Fuc(a1-2)Gal6S(b1-3)GlcNAc6S
# Outline: as §1
# [6] = molecular target: Fuc(a1-2)[Gal(a1-3)]Gal(b1-4)GlcNAc(b1-2)Man
# Outline: as §1
# Fuc(a1-3)GlcNAc = molecular target: Fuc(a1-3)GlcNAc
# Outline: as §1
# [7] = molecular target: Fuc(a1-3)[Gal(b1-4)]GlcNAc
# Outline: as §1
# [8] = molecular target: Fuc(a1-3)[GalNAc(b1-4)]GlcNAc
# Outline: as §1
# [9] = molecular target: Gal(a1-3)Gal(b1-3)[Fuc(a1-4)]GlcNAc(b1-2)Man(a1-3)[Gal(a1-3)Gal(b1-3)[Fuc(a1-4)]GlcNAc(b1-2)Man(a1-6)]Man(b1-4)GlcNAc(b1-4)GlcNAc
# Outline: as §1
# Gal(a1-3)Gal(b1-4)Glc = molecular target: Gal(a1-3)Gal(b1-4)Glc
# Outline: as §1
# [10] = molecular target: Gal(a1-3)[Gal(a1-4)]Gal(b1-4)GlcNAc
# Outline: as §1
# [11] = molecular target: Gal(b1-3)GlcNAc(b1-6)Gal(b1-4)GlcNAc
# Outline: as §1
# [12] = molecular target: Gal(b1-4)GlcNAc(b1-3)Gal(b1-3)GlcNAc
# Outline: as §1
# [13] = molecular target: Gal(b1-4)GlcNAc(b1-3)Gal(b1-4)GlcNAc(b1-2)Man(a1-3)[Gal(b1-4)GlcNAc(b1-3)Gal(b1-4)GlcNAc(b1-2)Man(a1-6)]Man(b1-4)GlcNAc(b1-4)GlcNAc
# Outline: as §1
# [14] = molecular target: Gal(b1-4)GlcNAc(b1-3)Gal(b1-4)GlcNAc(b1-3)Gal(b1-4)GlcNAc
# Outline: as §1
# [15] = molecular target: Gal(b1-4)GlcNAc(b1-3)Gal(b1-4)GlcNAc(b1-3)Gal(b1-4)GlcNAc(b1-2)Man(a1-3)[Gal(b1-4)GlcNAc(b1-3)Gal(b1-4)GlcNAc(b1-3)Gal(b1-4)GlcNAc(b1-2)Man(a1-6)]Man(b1-4)GlcNAc(b1-4)GlcNAc
# Outline: as §1
# [16] = molecular target: Gal(b1-4)GlcNAc(b1-3)Gal(b1-4)GlcNAc(b1-3)Gal(b1-4)GlcNAc(b1-3)Gal(b1-4)GlcNAc(b1-2)[Gal(b1-4)GlcNAc(b1-3)Gal(b1-4)GlcNAc(b1-3)Gal(b1-4)GlcNAc(b1-3)Gal(b1-4)GlcNAc(b1-6)]Man(a1-6)[Gal(b1-4)GlcNAc(b1-3)Gal(b1-4)GlcNAc(b1-3)Gal(b1-4)GlcNAc(b1-3)Gal(b1-4)GlcNAc(b1-2)Man(a1-3)]Man(b1-4)GlcNAc(b1-4)[Fuc(a1-6)]GlcNAc
# Outline: as §1
# [17] = molecular target: Gal(b1-4)GlcNAc(b1-3)Gal(b1-4)GlcNAc(b1-3)Gal(b1-4)GlcNAc(b1-3)Gal(b1-4)GlcNAc(b1-3)Gal(b1-4)GlcNAc(b1-2)[Gal(b1-4)GlcNAc(b1-3)Gal(b1-4)GlcNAc(b1-3)Gal(b1-4)GlcNAc(b1-3)Gal(b1-4)GlcNAc(b1-3)Gal(b1-4)GlcNAc(b1-6)]Man(a1-6)[Gal(b1-4)GlcNAc(b1-3)Gal(b1-4)GlcNAc(b1-3)Gal(b1-4)GlcNAc(b1-3)Gal(b1-4)GlcNAc(b1-3)Gal(b1-4)GlcNAc(b1-2)Man(a1-3)]Man(b1-4)GlcNAc(b1-4)[Fuc(a1-6)]GlcNAc
# Outline: as §1
# [18] = molecular target: Gal(b1-4)GlcNAc(b1-6)Gal(b1-4)GlcNAc
# Outline: as §1
# Gal3S(b1-3)GlcNAc = molecular target: Gal3S(b1-3)GlcNAc
# Outline: as §1
# Gal3S6S(b1-4)GlcNAc6S = molecular target: Gal3S6S(b1-4)GlcNAc6S
# Outline: as §1
# [19] = molecular target: GalNAc(b1-4)GlcNAc(b1-2)Man(a1-3)[GalNAc(b1-4)GlcNAc(b1-2)Man(a1-6)]Man(b1-4)GlcNAc(b1-4)GlcNAc
# Outline: as §1
# [20] = molecular target: GlcNAc(a1-4)Gal(b1-4)GalNAc
# Outline: as §1
# [21] = molecular target: GlcNAc(b1-3)Gal(b1-4)GlcNAc(b1-2)Man(a1-3)[GlcNAc(b1-3)Gal(b1-4)GlcNAc(b1-2)Man(a1-6)]Man(b1-4)GlcNAc(b1-4)[Fuc(a1-6)]GlcNAc
# Outline: as §1
# [22] = molecular target: GlcNAc(b1-3)Gal(b1-4)GlcNAc(b1-3)Gal(b1-4)GlcNAc(b1-2)Man(a1-3)[GlcNAc(b1-3)Gal(b1-4)GlcNAc(b1-3)Gal(b1-4)GlcNAc(b1-2)Man(a1-6)]Man(b1-4)GlcNAc(b1-4)GlcNAc
# Outline: as §1
# [23] = molecular target: GlcNAc(b1-3)Gal(b1-4)GlcNAc(b1-3)Gal(b1-4)GlcNAc(b1-2)Man(a1-3)[GlcNAc(b1-3)Gal(b1-4)GlcNAc(b1-3)Gal(b1-4)GlcNAc(b1-2)Man(a1-6)]Man(b1-4)GlcNAc(b1-4)[Fuc(a1-6)]GlcNAc
# Outline: as §1
# [24] = molecular target: GlcNAc6S(b1-3)Gal(b1-4)GlcNAc
# Outline: as §1
# Kdn(a2-3)Gal(b1-3)GlcNAc = molecular target: Kdn(a2-3)Gal(b1-3)GlcNAc
# Outline: as §1
# [25] = molecular target: Man(a1-2)Man(a1-3)[Man(a1-6)]Man(a1-6)[Man(a1-2)Man(a1-3)]Man(b1-4)GlcNAc(b1-4)GlcNAc
# Outline: as §1
# [26] = molecular target: Man(a1-2)Man(a1-6)[Man(a1-3)]Man(a1-6)[Man(a1-2)Man(a1-2)Man(a1-3)]Man
# Outline: as §1
# [27] = molecular target: Man(a1-3)[Man(a1-6)]Man(a1-6)[Man(a1-2)Man(a1-3)]Man(b1-4)GlcNAc(b1-4)GlcNAc
# Outline: as §1
# [28] = molecular target: Man(a1-3)[Man(a1-6)]Man(a1-6)[Man(a1-3)]Man(b1-4)GlcNAc(b1-4)GlcNAc
# Outline: as §1
# Man(b1-4)GlcNAc = molecular target: Man(b1-4)GlcNAc
# Outline: as §1
# [29] = molecular target: Neu5Ac(a2-3)Gal(b1-3)GalNAc(b1-3)Gal(a1-4)Gal(b1-4)Glc
# Outline: as §1
# [30] = molecular target: Neu5Ac(a2-3)Gal(b1-3)GlcNAc(b1-2)Man
# Outline: as §1
# [31] = molecular target: Neu5Ac(a2-3)Gal(b1-4)GlcNAc
# Outline: as §1
# [32] = molecular target: Neu5Ac(a2-3)Gal(b1-4)GlcNAc(b1-2)Man(a1-3)[Neu5Ac(a2-3)Gal(b1-4)GlcNAc(b1-2)Man(a1-6)]Man(b1-4)GlcNAc(b1-4)[Fuc(a1-6)]GlcNAc
# Outline: as §1
# [33] = molecular target: Neu5Ac(a2-3)Gal(b1-4)GlcNAc(b1-2)[Neu5Ac(a2-3)Gal(b1-4)GlcNAc(b1-4)]Man(a1-3)[GlcNAc(b1-4)][Neu5Ac(a2-3)Gal(b1-4)GlcNAc(b1-4)Man(a1-6)]Man(b1-4)GlcNAc(b1-4)GlcNAc
# Outline: as §1
# [34] = molecular target: Neu5Ac(a2-3)Gal(b1-4)[Fuc(a1-3)]GlcNAc(b1-3)Gal(b1-4)[Fuc(a1-3)]GlcNAc(b1-3)Gal(b1-4)[Fuc(a1-3)]GlcNAc
# Outline: as §1
# [35] = molecular target: Neu5Ac(a2-3)[Neu5Ac(a2-6)]GalNAc
# Outline: as §1
# [36] = molecular target: Neu5Ac(a2-6)Gal(b1-4)GlcNAc(b1-2)Man(a1-3)[GlcNAc(b1-4)][Neu5Ac(a2-6)Gal(b1-4)GlcNAc(b1-2)Man(a1-6)]Man(b1-4)GlcNAc(b1-4)GlcNAc
# Outline: as §1
# [37] = molecular target: Neu5Ac(a2-8)Neu5Gc(a2-3)Gal(b1-4)GlcNAc
# Outline: as §1
# [38] = molecular target: Neu5Gc(b2-6)Gal(b1-4)GlcNAc
# Outline: as §1
binder,measurement,setting,value
PX14379D-pdi-530-26-530 (Parabacteroides distasonis) (protein) DETVYDKLPADDFGQSTAELNALIGNSHNTMKKFWTEYMHLSECSGSMAVTPTRRGGDWYDGGQYREIYMHTWTSQTSRVKSAWKAATEAIGTCNEAIRKLQNSEILTEEEKAQDVADLRGVRAFWIYVMMDYWGNIPLLTEFHPTDKVFPGNSSRQEVFDWLIQEVEEIKDICPPATTENYGSFTQGAAYSLLAKLYLNAEAWGVTFSGNAYQKVIDNCDKVMAMGYILEPNWKDNFSVTNENSKEAILAATFSSSDTGNDGNVKNELHNNTLHYKDYLSLGITASGTWNGICAQPEYVRLFDEEDARLDGTFLTGLMIDKSTGKPIMTDHNNELNHTIDVNMIPGMEYDGTNWSAVEQHDGARCFKWEFASDLTSSMGNDFHIFRLADIYLMKAEALLRGGGSVSEATALVNTIRERGYGNSDHNYATVTLKEVQLERRLELAWEVYSRQDDIRFGCFTTGMWPQSNCERKADDYLKLLPVSQDAWQVNPNLKQNPGYAAFSK,glycan array binding signal (z-score),[1],-1.42
same,glycan array binding signal (z-score),[2],-0.233
same,glycan array binding signal (z-score),[3],-0.436
same,glycan array binding signal (z-score),[4],2.52
same,glycan array binding signal (z-score),[5],2.88
same,glycan array binding signal (z-score),[6],1.09
same,glycan array binding signal (z-score),Fuc(a1-3)GlcNAc,-0.715
same,glycan array binding signal (z-score),[7],-0.689
same,glycan array binding signal (z-score),[8],-0.221
same,glycan array binding signal (z-score),[9],2.48
same,glycan array binding signal (z-score),Gal(a1-3)Gal(b1-4)Glc,-0.838
same,glycan array binding signal (z-score),[10],4.67
same,glycan array binding signal (z-score),[11],-1.22
same,glycan array binding signal (z-score),[12],-1.08
same,glycan array binding signal (z-score),[13],2.97
same,glycan array binding signal (z-score),[14],-0.298
same,glycan array binding signal (z-score),[15],1.92
same,glycan array binding signal (z-score),[16],3.06
same,glycan array binding signal (z-score),[17],1.59
same,glycan array binding signal (z-score),[18],0.063
same,glycan array binding signal (z-score),Gal3S(b1-3)GlcNAc,-0.593
same,glycan array binding signal (z-score),Gal3S6S(b1-4)GlcNAc6S,2.52
same,glycan array binding signal (z-score),[19],2.64
same,glycan array binding signal (z-score),[20],-0.622
same,glycan array binding signal (z-score),[21],0.749
same,glycan array binding signal (z-score),[22],2.91
same,glycan array binding signal (z-score),[23],2.19
same,glycan array binding signal (z-score),[24],0.56
same,glycan array binding signal (z-score),Kdn(a2-3)Gal(b1-3)GlcNAc,-0.752
same,glycan array binding signal (z-score),[25],-1.26
same,glycan array binding signal (z-score),[26],-0.013
same,glycan array binding signal (z-score),[27],-0.447
same,glycan array binding signal (z-score),[28],-0.474
same,glycan array binding signal (z-score),Man(b1-4)GlcNAc,-1.02
same,glycan array binding signal (z-score),[29],0.43
same,glycan array binding signal (z-score),[30],0.26
same,glycan array binding signal (z-score),[31],-0.826
same,glycan array binding signal (z-score),[32],0.415
same,glycan array binding signal (z-score),[33],-0.482
same,glycan array binding signal (z-score),[34],-0.094
same,glycan array binding signal (z-score),[35],-1.44
same,glycan array binding signal (z-score),[36],0.549
same,glycan array binding signal (z-score),[37],12.8
same,glycan array binding signal (z-score),[38],-0.722
